Assay results as given in PubChem BioAssay AID504415 (Broad Institute, 2011).
Results with a measured potency or affinity are listed apart. Records with an inconclusive call do not appear. Values without a mark were called inactive.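 Rule for the calls: active = compound lowering the signal whose fitted half-maximal concentration is at most ten times its top tested dose; inconclusive = flat curve with 30 to 70% loss, or poor fit; inactive = the rest.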

Test: Mcl1-dependent cancer cell viability – HMC-1-8 cells, luminescence, dry powder, selectivity assay for A1 inhibitor project, dose response (AID 504415)
Details: HMC-1-8 (Mcl1-dependent) viability, Glo luminescence, 24 h; series mostly up to 35 µM; activity change, negative = viability loss: at the top concentration

Q: Which “activity change, negative = viability loss” value does the source give for `O=c1oc2ccccc2c(Cl)c1[N+](=O)[O-]` here?
A: The value was 23.9%.

Q: For `Cn1c(=O)c([N+](=O)[O-])c(Oc2ccccc2)c2ccccc21`, which “activity change, negative = viability loss” value is on record?
A: Its value is 12.5%.

Q: Which “activity change, negative = viability loss” value does the source give for `CCOC(=O)N1CCN(c2c([N+](=O)[O-])c(=O)n(C)c3ccccc23)CC1` here?
A: Its value is 8.34%.

Q: With `Cc1ccc(Nc2c([N+](=O)[O-])c(=O)n(C)c3ccccc23)cc1` as the compound, how does the “activity change, negative = viability loss” value read?
A: Its value is 5.87%.

Q: Which “activity change, negative = viability loss” value does the source give for `Cc1ccc(Nc2c([N+](=O)[O-])c(=O)oc3ccccc23)cc1` here?
A: The value was 10.5%.
